Measured values as given in ChEMBL document CHEMBL3433997, “St. Jude Leishmania screening dataset” (2016).

Biological target: Solute carrier family 2, facilitated glucose transporter member 1 (Homo sapiens) (UniProt P11166)
Assay: ST_JUDE_LEISH: Cytotoxicity at 2uM final concentration against transgenic Leishmania Mexicana promastigotes LmGLUT1 that are glucose transport deficient and complemented with the human glucose transporter GLUT1. Activity is measured by DNA content using SYBR green in vitro
Format: functional

Chain of Solute carrier family 2, facilitated glucose transporter member 1 (Homo sapiens) (P11166 whole entry): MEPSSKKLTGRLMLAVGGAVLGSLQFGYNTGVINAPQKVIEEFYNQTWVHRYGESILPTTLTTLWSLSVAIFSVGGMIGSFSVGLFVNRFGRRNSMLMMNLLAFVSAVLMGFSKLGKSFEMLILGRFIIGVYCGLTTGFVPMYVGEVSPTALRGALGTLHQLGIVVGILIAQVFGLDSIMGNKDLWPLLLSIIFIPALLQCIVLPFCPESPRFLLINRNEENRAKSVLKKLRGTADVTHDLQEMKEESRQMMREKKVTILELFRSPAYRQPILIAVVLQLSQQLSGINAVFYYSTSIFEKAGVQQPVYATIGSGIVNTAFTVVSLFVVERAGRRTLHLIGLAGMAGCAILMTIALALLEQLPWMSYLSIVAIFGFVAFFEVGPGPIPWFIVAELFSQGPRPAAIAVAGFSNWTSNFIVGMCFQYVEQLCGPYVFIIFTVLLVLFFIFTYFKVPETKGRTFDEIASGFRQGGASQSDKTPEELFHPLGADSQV

First: COc1cc2ncnc(Nc3ccc4nc(Cc5ccccc5)[nH]c4c3)c2cc1OC
Second: COc1cc(NC2=C(c3ccccc3)C(=O)c3ccccc32)ccn1
The inhibition of the first is lower: 1.2% for the first, 4.66% for the second.

First: COc1ccc(-n2c(=O)c3c(n4c(SC(C)C)nnc24)-c2ccccc2CC32CCCCC2)cc1
Second: COc1ccc2nccc(N3CCN(CCNCc4ccc5c(n4)NC(=O)CO5)CC3)c2c1
The inhibition of the first is lower: 1.32% for the first, 8.8% for the second.

First: CCN(CCCN1CCCCC1)c1cc(C)nc(Nc2ccc(F)c(C(F)(F)F)c2)n1
Second: CCN(CCCN1CCCCC1)c1cc(C)nc(Nc2ccc(OC)cc2)n1
The inhibition of the first is higher: -1.41% for the first, -2.3% for the second.

Going from `CCCCCCCc1ccc(-c2c(C)[nH]c(C)c(Cl)c2=O)cn1` to `Cc1[nH]cnc1CSCCNC(=N)NCCCCCCCCNC(=N)NCCSCc1nc[nH]c1C`, the inhibition falls from 0.84% to -1.07%.

First: CCc1cc(OC)c(C(=O)NC2CCN(C[C@H](O)c3ccnc4ccc(OC)cc34)CC2)cc1Br
Second: Cc1cc(OCCCN2CCC(NS(=O)(=O)c3ccc(Cl)c(Cl)c3)C2)c2ccccc2n1 (stereo not given)
The inhibition of the first is lower: 1.58% for the first, 3.81% for the second.

First: CS(=O)(=O)Nc1ccc2[nH]cc(C3CCN(CC4CCC(NC(=O)/C=C/c5ccc(Cl)c(Cl)c5)CC4)CC3)c2n1 (stereo not given)
Second: CC1(C)C2C=C(CN3CCC(NC(=O)Nc4ccc(Cl)c(Cl)c4)CC3)C1CC2 (stereo not given)
The inhibition of the first is lower: 3.3% for the first, 8.89% for the second.

Compared with `Cc1noc(C)c1C(=O)N1CCCC(c2[nH]c3c(C)cccc3c2-c2ccncc2)C1` (stereo not given), `Cc1ccccc1C1CCN(c2ccc(NC(=O)c3ccc(Cl)nc3)cc2)CC1` is higher in inhibition: 2.42% for the first, 3.34% for the second.

First: c1cnc2ccc(NCc3ccc(-c4ccc(CNC5CCCC5)cc4)cc3)cc2c1
Second: Fc1ccc2[nH]c(-c3cccc(-c4ccc(CNCc5ccccc5)cc4)c3)nc2c1
The inhibition of the first is lower: 0.93% for the first, 7.37% for the second.

Compared with `Nc1nc(N)c2c(ccc3nn(S(=O)(=O)N4CCCC4)cc32)n1`, `COc1cc(Cc2cnc(N)nc2N)c2ccsc2c1OC` is lower in inhibition: 4.35% for the first, 4.16% for the second.

Compared with `Cc1cccc(CNc2nc(C)cc(N[C@@H](CC(C)C)C(=O)NCc3cccc(F)c3)n2)c1`, `Cc1cc(N[C@@H](Cc2ccccc2)C(=O)NCc2cccs2)nc(NCCc2cccnc2)n1` is lower in inhibition: 4.53% for the first, 1.39% for the second.

Compared with `CCc1nc2c(cnn2CC)c(NC2CCOCC2)c1CNC(=O)N1CCOCC1`, `COc1c(C2CCN(CCCCNC(=O)c3ccc(-c4ccc(C#N)cc4)c(O)c3)CC2)ccc2c1CCCC2` is lower in inhibition: 3.81% for the first, -0.29% for the second.

First: Cc1cc2c(cc1Cl)N(C(=O)Nc1cc(F)cc(-c3cncnc3)c1)CC2
Second: Cc1nnsc1C(=O)Nc1cccc(-c2ccc(-c3nc4cc(F)ccc4[nH]3)cc2)c1
The inhibition of the first is higher: 9.04% for the first, 3.93% for the second.

Compared with `O=C(C=Cc1cn(-c2ccccc2)nc1-c1ccccc1)N1CCN(c2ccncc2)CC1`, `O=C(Nc1ccccc1Oc1ccccc1)NC1CCN(c2ccnc3cc(Cl)ccc23)C1` (stereo not given) is lower in inhibition: 5.75% for the first, 3.65% for the second.

Compared with `CCN(CC)CCN(Cc1ccc(-c2ccc(C(F)(F)F)cc2)cc1)C(=O)Cn1c(CCc2cc(F)c(F)c(F)c2)nc(=O)c2ccccc21`, `Cn1cncc1CCN(Cc1ccc(-c2ccc(C(F)(F)F)cc2)cc1)C(=O)Cn1c(CCc2cccc(F)c2F)cc(=O)c2cccnc21` is lower in inhibition: 9.62% for the first, 1.83% for the second.

Compared with `COCCCN=C(S)NN=C(C)c1ccccn1`, `CCN(CC)c1nc(Nc2cc(C)ccc2C)nc(Nc2ccccc2O)n1` is higher in inhibition: 0.61% for the first, 4.16% for the second.

Compared with `CCCOc1ccc(CCNCCCCNCCc2ccc(OCCC)c3ccccc23)c2ccccc12`, `CC(=O)Nc1ccc(OCCCCN(Cc2ccccc2C(F)(F)F)c2ccc(C#N)c(C(F)(F)F)c2)c(Cl)c1` is lower in inhibition: 101% for the first, 4.39% for the second.

Going from `CN1CCN(CCCN(Cc2csc(-c3ccc(CNCc4ccccc4)cc3)n2)C(=O)Nc2ccc3ccccc3c2)CC1` to `Fc1ccc2[nH]c(-c3ccc(-c4ccc(CNCc5cnn(-c6ccccc6)n5)cc4)cc3)nc2c1`, the inhibition falls from 2.94% to 1.68%.

Going from `N=C(N)NN=C1C=Cc2cccc3cccc1c23` to `Fc1ccc2[nH]c(-c3cccc(-c4cccc(CNCC5CCCO5)c4)c3)nc2c1` (stereo not given), the inhibition rises from -1.8% to -0.33%.

First: O=C(NCC1CCN(Cc2cccc(F)c2)C1)c1cc(-c2cccc(C(F)(F)F)c2)cs1 (stereo not given)
Second: O=C(Nc1ccc(OC2CCN(Cc3ccc(F)cc3)C2)cc1)c1ccco1 (stereo not given)
The inhibition of the first is lower: -1.66% for the first, 2.22% for the second.

Compared with `CN(C)c1ccc(-c2nnc(Sc3ccc(C#N)c([N+](=O)[O-])c3)n2Cc2ccco2)cc1`, `COc1ccc(-c2cncc(-c3ccc(OC)c(OC)c3)n2)cc1OC` is lower in inhibition: 3.82% for the first, 2.76% for the second.

Biological target: Hexose transporter 1 (Plasmodium falciparum) (UniProt O97467)
Assay: ST_JUDE_LEISH: Cytotoxicity at 2uM final concentration against transgenic Leishmania Mexicana promastigotes LmPfHT that are glucose transport deficient and complemented with the Plasmodium falciparum hexose transporter. Activity is measured by DNA content using SYBR green in vitro
Format: functional

Compared with `COc1cc2ncnc(Nc3ccc4nc(Cc5ccccc5)[nH]c4c3)c2cc1OC`, `COc1cc(NC2=C(c3ccccc3)C(=O)c3ccccc32)ccn1` is higher in inhibition: 1.95% for the first, 2.03% for the second.

Going from `COc1ccc(-n2c(=O)c3c(n4c(SC(C)C)nnc24)-c2ccccc2CC32CCCCC2)cc1` to `COc1ccc2nccc(N3CCN(CCNCc4ccc5c(n4)NC(=O)CO5)CC3)c2c1`, the inhibition rises from 1.21% to 8.24%.

First: CCN(CCCN1CCCCC1)c1cc(C)nc(Nc2ccc(F)c(C(F)(F)F)c2)n1
Second: CCN(CCCN1CCCCC1)c1cc(C)nc(Nc2ccc(OC)cc2)n1
The inhibition of the first is lower: -1.38% for the first, -1.06% for the second.

First: CCCCCCCc1ccc(-c2c(C)[nH]c(C)c(Cl)c2=O)cn1
Second: Cc1[nH]cnc1CSCCNC(=N)NCCCCCCCCNC(=N)NCCSCc1nc[nH]c1C
The inhibition of the first is higher: 1.55% for the first, 0.71% for the second.

Going from `CCc1cc(OC)c(C(=O)NC2CCN(C[C@H](O)c3ccnc4ccc(OC)cc34)CC2)cc1Br` to `Cc1cc(OCCCN2CCC(NS(=O)(=O)c3ccc(Cl)c(Cl)c3)C2)c2ccccc2n1` (stereo not given), the inhibition rises from -0.43% to 4.67%.

Going from `CS(=O)(=O)Nc1ccc2[nH]cc(C3CCN(CC4CCC(NC(=O)/C=C/c5ccc(Cl)c(Cl)c5)CC4)CC3)c2n1` (stereo not given) to `CC1(C)C2C=C(CN3CCC(NC(=O)Nc4ccc(Cl)c(Cl)c4)CC3)C1CC2` (stereo not given), the inhibition rises from 1.84% to 7.57%.

Going from `Cc1noc(C)c1C(=O)N1CCCC(c2[nH]c3c(C)cccc3c2-c2ccncc2)C1` (stereo not given) to `Cc1ccccc1C1CCN(c2ccc(NC(=O)c3ccc(Cl)nc3)cc2)CC1`, the inhibition falls from 3% to -3.74%.

Compared with `c1cnc2ccc(NCc3ccc(-c4ccc(CNC5CCCC5)cc4)cc3)cc2c1`, `Fc1ccc2[nH]c(-c3cccc(-c4ccc(CNCc5ccccc5)cc4)c3)nc2c1` is higher in inhibition: 0.1% for the first, 9.95% for the second.

Going from `Nc1nc(N)c2c(ccc3nn(S(=O)(=O)N4CCCC4)cc32)n1` to `COc1cc(Cc2cnc(N)nc2N)c2ccsc2c1OC`, the inhibition falls from 4.05% to 3.31%.

Going from `Cc1cccc(CNc2nc(C)cc(N[C@@H](CC(C)C)C(=O)NCc3cccc(F)c3)n2)c1` to `Cc1cc(N[C@@H](Cc2ccccc2)C(=O)NCc2cccs2)nc(NCCc2cccnc2)n1`, the inhibition falls from 3.4% to 1.61%.

First: CCc1nc2c(cnn2CC)c(NC2CCOCC2)c1CNC(=O)N1CCOCC1
Second: COc1c(C2CCN(CCCCNC(=O)c3ccc(-c4ccc(C#N)cc4)c(O)c3)CC2)ccc2c1CCCC2
The inhibition of the first is lower: -1.12% for the first, -0.43% for the second.

Compared with `Cc1cc2c(cc1Cl)N(C(=O)Nc1cc(F)cc(-c3cncnc3)c1)CC2`, `Cc1nnsc1C(=O)Nc1cccc(-c2ccc(-c3nc4cc(F)ccc4[nH]3)cc2)c1` is lower in inhibition: 5% for the first, 3.3% for the second.

Compared with `O=C(C=Cc1cn(-c2ccccc2)nc1-c1ccccc1)N1CCN(c2ccncc2)CC1`, `O=C(Nc1ccccc1Oc1ccccc1)NC1CCN(c2ccnc3cc(Cl)ccc23)C1` (stereo not given) is lower in inhibition: 5.64% for the first, 4.63% for the second.

Going from `CCN(CC)CCN(Cc1ccc(-c2ccc(C(F)(F)F)cc2)cc1)C(=O)Cn1c(CCc2cc(F)c(F)c(F)c2)nc(=O)c2ccccc21` to `Cn1cncc1CCN(Cc1ccc(-c2ccc(C(F)(F)F)cc2)cc1)C(=O)Cn1c(CCc2cccc(F)c2F)cc(=O)c2cccnc21`, the inhibition falls from 9.17% to 2.38%.

Compared with `COCCCN=C(S)NN=C(C)c1ccccn1`, `CCN(CC)c1nc(Nc2cc(C)ccc2C)nc(Nc2ccccc2O)n1` is higher in inhibition: -0.03% for the first, 5.53% for the second.

Compared with `CCCOc1ccc(CCNCCCCNCCc2ccc(OCCC)c3ccccc23)c2ccccc12`, `CC(=O)Nc1ccc(OCCCCN(Cc2ccccc2C(F)(F)F)c2ccc(C#N)c(C(F)(F)F)c2)c(Cl)c1` is lower in inhibition: 99.1% for the first, 4.65% for the second.

First: CN1CCN(CCCN(Cc2csc(-c3ccc(CNCc4ccccc4)cc3)n2)C(=O)Nc2ccc3ccccc3c2)CC1
Second: Fc1ccc2[nH]c(-c3ccc(-c4ccc(CNCc5cnn(-c6ccccc6)n5)cc4)cc3)nc2c1
The inhibition of the first is higher: 4.46% for the first, -1.57% for the second.

Going from `N=C(N)NN=C1C=Cc2cccc3cccc1c23` to `Fc1ccc2[nH]c(-c3cccc(-c4cccc(CNCC5CCCO5)c4)c3)nc2c1` (stereo not given), the inhibition falls from 2.26% to -0.14%.

Compared with `O=C(NCC1CCN(Cc2cccc(F)c2)C1)c1cc(-c2cccc(C(F)(F)F)c2)cs1` (stereo not given), `O=C(Nc1ccc(OC2CCN(Cc3ccc(F)cc3)C2)cc1)c1ccco1` (stereo not given) is higher in inhibition: -2.49% for the first, 2.86% for the second.

Compared with `CN(C)c1ccc(-c2nnc(Sc3ccc(C#N)c([N+](=O)[O-])c3)n2Cc2ccco2)cc1`, `COc1ccc(-c2cncc(-c3ccc(OC)c(OC)c3)n2)cc1OC` is lower in inhibition: 2.83% for the first, 2.56% for the second.
